The record followed here is paper PMC7862700, “An all-to-all approach to the identification of sequence-specific readers for epigenetic DNA modifications on cytosine”.

What all share (assay): DAPPL (digital affinity profiling via proximity ligation, sequencing); 10 mM Tris-HCl pH 7.5, 50 mM NaCl, 1 mM DTT, 4% glycerol, room temperature, 30 min; GST-TFs on glutathione beads, 16-mer random dsDNA library, 0.1% formaldehyde crosslink after washing; high values mean tight binding
One experiment deals with T1, FEV (Homo sapiens, UniProt Q99581 1-238).
T1 sequence: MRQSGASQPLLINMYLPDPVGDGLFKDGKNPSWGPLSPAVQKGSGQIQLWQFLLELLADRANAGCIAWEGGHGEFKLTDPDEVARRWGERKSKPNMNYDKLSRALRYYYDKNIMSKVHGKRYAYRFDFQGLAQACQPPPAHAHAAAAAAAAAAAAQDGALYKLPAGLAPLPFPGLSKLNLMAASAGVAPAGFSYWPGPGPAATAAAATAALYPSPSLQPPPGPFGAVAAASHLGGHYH
The following applies: protein: recombinant; tags: N-terminal GST; dsDNA, one strand shown. Put shortly: (§1)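 Pools were built from human transcription factors expressed in yeast as GST fusions, captured on glutathione beads and DNA-barcoded, along with a tag-only sample. Incubation with 200 nmole of a 16-mer random double-stranded DNA library lasted 30 min at room temperature in Tris/NaCl/DTT/glycerol buffer, and was followed by washing, 0.1% formaldehyde crosslinking, proximity ligation, PCR amplification and Illumina NextSeq500 sequencing. Binding signal is the quotient of each hexamer's read frequency for a factor and its frequency for the tag-only sample.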

The target in a further experiment is ETV5 (Homo sapiens, UniProt P41161 1-510). The following applies: protein: recombinant; tags: N-terminal GST; dsDNA, one strand shown. The procedure, abridged: as §1
The target in the next experiment is HSF1 (Homo sapiens, UniProt Q00613 1-529). To be noted: protein: recombinant; tags: N-terminal GST; chain copies: 3; dsDNA, one strand shown. The procedure, abridged:
as §1

The target of the next experiment is T2, SPIC (Homo sapiens, UniProt Q8N5J4 1-248).
T2 sequence: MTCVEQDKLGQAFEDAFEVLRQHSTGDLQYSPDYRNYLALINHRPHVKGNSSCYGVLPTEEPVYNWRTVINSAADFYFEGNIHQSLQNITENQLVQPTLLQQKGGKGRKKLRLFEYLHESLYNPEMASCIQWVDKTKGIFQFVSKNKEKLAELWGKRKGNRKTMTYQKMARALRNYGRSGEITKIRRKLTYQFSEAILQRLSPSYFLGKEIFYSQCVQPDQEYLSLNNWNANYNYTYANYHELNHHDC
The following applies: protein: recombinant; tags: N-terminal GST; dsDNA, one strand shown. The procedure, abridged: as §1

The target of a further experiment is ELF4 (Homo sapiens, UniProt Q99607 1-663). The following applies: protein: recombinant; tags: N-terminal GST; dsDNA, one strand shown. Put shortly: as §1
The next experiment addresses T3, ELK4 (Homo sapiens, UniProt P28324-2 1-405).
T3 sequence: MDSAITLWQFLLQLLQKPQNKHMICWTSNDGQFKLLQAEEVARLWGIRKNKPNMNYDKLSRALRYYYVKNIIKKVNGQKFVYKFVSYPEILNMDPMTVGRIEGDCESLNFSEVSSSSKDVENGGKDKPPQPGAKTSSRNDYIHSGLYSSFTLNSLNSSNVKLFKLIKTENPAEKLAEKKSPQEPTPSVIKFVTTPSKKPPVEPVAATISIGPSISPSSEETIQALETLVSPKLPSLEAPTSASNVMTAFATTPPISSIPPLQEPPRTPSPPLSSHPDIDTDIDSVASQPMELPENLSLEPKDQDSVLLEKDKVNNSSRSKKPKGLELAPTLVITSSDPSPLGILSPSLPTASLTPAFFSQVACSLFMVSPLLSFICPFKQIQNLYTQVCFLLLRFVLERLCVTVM
To be noted: protein: recombinant; tags: N-terminal GST; dsDNA, one strand shown. The procedure, abridged:
as §1

A further experiment addresses T4, ETV2 (Homo sapiens, UniProt O00321 1-342).
T4 sequence: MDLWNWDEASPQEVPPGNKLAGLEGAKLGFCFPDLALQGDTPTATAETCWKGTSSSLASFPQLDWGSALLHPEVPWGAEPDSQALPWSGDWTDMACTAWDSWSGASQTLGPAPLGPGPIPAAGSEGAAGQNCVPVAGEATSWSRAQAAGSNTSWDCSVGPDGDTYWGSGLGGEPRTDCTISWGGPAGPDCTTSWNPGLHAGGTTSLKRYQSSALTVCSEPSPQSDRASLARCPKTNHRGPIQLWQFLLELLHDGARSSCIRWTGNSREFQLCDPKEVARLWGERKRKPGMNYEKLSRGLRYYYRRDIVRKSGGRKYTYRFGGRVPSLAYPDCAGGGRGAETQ
To be noted: protein: recombinant; tags: N-terminal GST; dsDNA, one strand shown. Put shortly: as §1

A further experiment deals with T5, ELF3 (Homo sapiens, UniProt P78545 1-371).
T5 sequence: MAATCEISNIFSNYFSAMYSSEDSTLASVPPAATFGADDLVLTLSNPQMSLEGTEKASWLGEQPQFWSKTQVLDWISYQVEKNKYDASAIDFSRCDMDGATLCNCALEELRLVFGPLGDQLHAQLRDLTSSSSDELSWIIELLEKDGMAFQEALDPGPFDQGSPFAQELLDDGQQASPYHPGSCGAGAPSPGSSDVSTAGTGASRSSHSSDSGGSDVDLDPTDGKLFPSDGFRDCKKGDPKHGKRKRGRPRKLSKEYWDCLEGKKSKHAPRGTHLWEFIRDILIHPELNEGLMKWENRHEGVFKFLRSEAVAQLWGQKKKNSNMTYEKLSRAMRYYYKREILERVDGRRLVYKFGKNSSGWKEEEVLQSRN
The following applies: protein: recombinant; tags: N-terminal GST; dsDNA, one strand shown. The procedure, abridged:
as §1

The next experiment addresses CRX (Homo sapiens, UniProt O43186 1-299). To be noted: protein: recombinant; tags: N-terminal GST; dsDNA, one strand shown. The procedure, abridged:
as §1

Another experiment has as its target ETV1 (Homo sapiens, UniProt P50549 1-477). The following applies: protein: recombinant; tags: N-terminal GST; dsDNA, one strand shown. The procedure, abridged: as §1

Chain of ETV1 (P50549 whole entry): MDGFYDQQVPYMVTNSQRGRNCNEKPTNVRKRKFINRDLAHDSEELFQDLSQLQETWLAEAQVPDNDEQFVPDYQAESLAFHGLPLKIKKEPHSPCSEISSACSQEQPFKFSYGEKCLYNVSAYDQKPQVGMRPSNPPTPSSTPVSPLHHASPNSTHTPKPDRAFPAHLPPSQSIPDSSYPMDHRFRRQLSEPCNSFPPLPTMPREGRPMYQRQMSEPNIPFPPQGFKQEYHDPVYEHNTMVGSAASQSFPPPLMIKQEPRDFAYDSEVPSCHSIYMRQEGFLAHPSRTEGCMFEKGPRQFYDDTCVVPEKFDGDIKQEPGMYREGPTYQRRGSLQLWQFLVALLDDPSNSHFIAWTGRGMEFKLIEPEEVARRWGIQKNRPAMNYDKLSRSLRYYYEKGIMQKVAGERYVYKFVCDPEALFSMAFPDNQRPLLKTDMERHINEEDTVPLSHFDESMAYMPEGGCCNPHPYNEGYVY
Chain of HSF1 (Q00613 whole entry): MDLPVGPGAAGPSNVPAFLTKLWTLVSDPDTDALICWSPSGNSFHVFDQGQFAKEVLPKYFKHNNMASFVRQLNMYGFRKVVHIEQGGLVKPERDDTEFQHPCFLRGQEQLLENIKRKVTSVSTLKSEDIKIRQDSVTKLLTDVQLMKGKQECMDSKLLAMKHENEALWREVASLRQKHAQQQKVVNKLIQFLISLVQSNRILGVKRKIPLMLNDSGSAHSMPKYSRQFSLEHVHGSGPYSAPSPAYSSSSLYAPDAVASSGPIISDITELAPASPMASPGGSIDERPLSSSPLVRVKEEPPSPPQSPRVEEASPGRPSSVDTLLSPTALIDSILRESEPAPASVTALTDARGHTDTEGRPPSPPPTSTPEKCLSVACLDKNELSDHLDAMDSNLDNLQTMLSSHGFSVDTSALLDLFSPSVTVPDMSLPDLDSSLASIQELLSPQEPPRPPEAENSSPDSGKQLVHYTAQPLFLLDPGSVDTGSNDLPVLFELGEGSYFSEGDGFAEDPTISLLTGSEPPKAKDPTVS
Chain of ETV5 (P41161 whole entry): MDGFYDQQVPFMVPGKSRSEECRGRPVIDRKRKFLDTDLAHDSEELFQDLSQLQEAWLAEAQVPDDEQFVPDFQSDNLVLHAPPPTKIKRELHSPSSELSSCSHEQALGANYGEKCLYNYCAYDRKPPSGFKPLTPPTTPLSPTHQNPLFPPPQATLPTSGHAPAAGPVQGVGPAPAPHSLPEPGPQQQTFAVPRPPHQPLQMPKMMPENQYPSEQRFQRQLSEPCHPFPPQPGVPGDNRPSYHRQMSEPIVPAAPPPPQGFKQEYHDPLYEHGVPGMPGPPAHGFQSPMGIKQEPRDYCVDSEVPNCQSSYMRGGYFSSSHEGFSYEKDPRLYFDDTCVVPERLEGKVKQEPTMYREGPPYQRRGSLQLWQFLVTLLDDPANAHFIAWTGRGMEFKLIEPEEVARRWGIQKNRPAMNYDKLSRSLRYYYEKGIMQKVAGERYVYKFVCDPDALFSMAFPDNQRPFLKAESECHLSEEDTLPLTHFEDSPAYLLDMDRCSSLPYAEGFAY
Chain of ELF4 (Q99607 whole entry): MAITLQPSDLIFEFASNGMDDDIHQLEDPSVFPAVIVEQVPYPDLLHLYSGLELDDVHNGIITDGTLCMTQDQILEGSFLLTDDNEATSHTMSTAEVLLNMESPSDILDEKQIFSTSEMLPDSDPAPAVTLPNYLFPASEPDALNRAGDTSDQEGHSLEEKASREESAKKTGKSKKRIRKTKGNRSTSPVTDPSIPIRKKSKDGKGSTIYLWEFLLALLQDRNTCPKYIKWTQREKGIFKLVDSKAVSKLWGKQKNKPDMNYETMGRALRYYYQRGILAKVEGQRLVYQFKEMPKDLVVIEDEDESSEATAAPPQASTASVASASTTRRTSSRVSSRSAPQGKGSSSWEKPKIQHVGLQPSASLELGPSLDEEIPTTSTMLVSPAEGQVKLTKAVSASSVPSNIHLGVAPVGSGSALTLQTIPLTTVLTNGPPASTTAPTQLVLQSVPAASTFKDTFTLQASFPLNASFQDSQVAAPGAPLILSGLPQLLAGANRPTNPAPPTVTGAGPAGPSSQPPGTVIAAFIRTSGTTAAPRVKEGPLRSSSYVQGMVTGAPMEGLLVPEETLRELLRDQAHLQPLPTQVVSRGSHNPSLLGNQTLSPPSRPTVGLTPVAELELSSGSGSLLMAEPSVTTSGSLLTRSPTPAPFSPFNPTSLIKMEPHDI
Chain of CRX (O43186 whole entry): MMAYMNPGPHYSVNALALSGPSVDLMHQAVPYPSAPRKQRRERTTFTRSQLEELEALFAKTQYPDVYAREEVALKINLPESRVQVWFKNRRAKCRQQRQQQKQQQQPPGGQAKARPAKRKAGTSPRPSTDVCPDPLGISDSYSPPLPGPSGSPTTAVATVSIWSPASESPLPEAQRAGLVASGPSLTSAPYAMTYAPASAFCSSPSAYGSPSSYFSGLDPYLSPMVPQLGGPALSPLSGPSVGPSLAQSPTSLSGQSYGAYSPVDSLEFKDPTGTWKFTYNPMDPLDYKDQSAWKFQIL

On to TCCCAC, for which the binding signal with FEV was 1.38 fold enrichment (6-mer frequency, TF over GST control); with ETV5, 1.37 fold enrichment (6-mer frequency, TF over GST control); with HSF1 it was 1.17 fold enrichment (6-mer frequency, TF over GST control); with SPIC, 1.17 fold enrichment (6-mer frequency, TF over GST control); with ELF4, 1.34 fold enrichment (6-mer frequency, TF over GST control); with ELK4, 1.34 fold enrichment (6-mer frequency, TF over GST control). For the same sequence, the binding signal in the experiment with ETV2 is 1.12 fold enrichment (6-mer frequency, TF over GST control); in the experiment with ELF3, 1.46 fold enrichment (6-mer frequency, TF over GST control); in the experiment with CRX it was 1.34 fold enrichment (6-mer frequency, TF over GST control); with ETV1, 1.34 fold enrichment (6-mer frequency, TF over GST control).
Consider ACCGAC, for which the binding signal with FEV was 1.36 fold enrichment (6-mer frequency, TF over GST control); in the experiment with ETV5, 1.31 fold enrichment (6-mer frequency, TF over GST control); in the experiment with HSF1, 1.05 fold enrichment (6-mer frequency, TF over GST control); with SPIC, 1.37 fold enrichment (6-mer frequency, TF over GST control); in the experiment with ELF4, 1.31 fold enrichment (6-mer frequency, TF over GST control); in the experiment with ELK4, 1.24 fold enrichment (6-mer frequency, TF over GST control). The binding signal with ETV2 is 1.36 fold enrichment (6-mer frequency, TF over GST control); with ELF3, 1.17 fold enrichment (6-mer frequency, TF over GST control); in the experiment with CRX it was 1.05 fold enrichment (6-mer frequency, TF over GST control); in the experiment with ETV1, 1.37 fold enrichment (6-mer frequency, TF over GST control).
On to TGAATA, for which the binding signal was 1.06 fold enrichment (6-mer frequency, TF over GST control) in the experiment with FEV; 1.13 fold enrichment (6-mer frequency, TF over GST control) with ETV5; 1.24 fold enrichment (6-mer frequency, TF over GST control) with HSF1; 1.22 fold enrichment (6-mer frequency, TF over GST control) in the experiment with SPIC; 1.13 fold enrichment (6-mer frequency, TF over GST control) with ELF4; 1.12 fold enrichment (6-mer frequency, TF over GST control) in the experiment with ELK4. Also, the binding signal is 1 fold enrichment (6-mer frequency, TF over GST control) in the experiment with ETV2; 1.08 fold enrichment (6-mer frequency, TF over GST control) in the experiment with ELF3; 1.16 fold enrichment (6-mer frequency, TF over GST control) with CRX; 1.15 fold enrichment (6-mer frequency, TF over GST control) with ETV1.
Consider TTAAAG, for which the binding signal in the experiment with FEV is 1.17 fold enrichment (6-mer frequency, TF over GST control); in the experiment with ETV5, 1.15 fold enrichment (6-mer frequency, TF over GST control); with HSF1, 1.85 fold enrichment (6-mer frequency, TF over GST control); with SPIC, 1.17 fold enrichment (6-mer frequency, TF over GST control); with ELF4, 1.15 fold enrichment (6-mer frequency, TF over GST control); in the experiment with ELK4 it was 1.18 fold enrichment (6-mer frequency, TF over GST control). Besides, the binding signal in the experiment with ETV2 is 1.12 fold enrichment (6-mer frequency, TF over GST control); in the experiment with ELF3 it was 1.26 fold enrichment (6-mer frequency, TF over GST control); in the experiment with CRX, 2.66 fold enrichment (6-mer frequency, TF over GST control); with ETV1, 1.15 fold enrichment (6-mer frequency, TF over GST control).
ATTTTT: the binding signal was 1.15 fold enrichment (6-mer frequency, TF over GST control) with FEV; 1.21 fold enrichment (6-mer frequency, TF over GST control) in the experiment with ETV5; 1.31 fold enrichment (6-mer frequency, TF over GST control) in the experiment with HSF1; 1.1 fold enrichment (6-mer frequency, TF over GST control) with SPIC; 1.19 fold enrichment (6-mer frequency, TF over GST control) with ELF4; 1.31 fold enrichment (6-mer frequency, TF over GST control) with ELK4. Further, the binding signal is 1.29 fold enrichment (6-mer frequency, TF over GST control) with ETV2; 1.2 fold enrichment (6-mer frequency, TF over GST control) with ELF3; 1.28 fold enrichment (6-mer frequency, TF over GST control) with CRX; 1.28 fold enrichment (6-mer frequency, TF over GST control) with ETV1.
On to CTCTGC, for which the binding signal was 1.5 fold enrichment (6-mer frequency, TF over GST control) in the experiment with FEV; 1.49 fold enrichment (6-mer frequency, TF over GST control) with ETV5; 1.25 fold enrichment (6-mer frequency, TF over GST control) with HSF1; 1.55 fold enrichment (6-mer frequency, TF over GST control) in the experiment with SPIC; 1.61 fold enrichment (6-mer frequency, TF over GST control) with ELF4; 1.86 fold enrichment (6-mer frequency, TF over GST control) with ELK4. Moreover, the binding signal in the experiment with ETV2 is 1.43 fold enrichment (6-mer frequency, TF over GST control); with ELF3, 1.56 fold enrichment (6-mer frequency, TF over GST control); with CRX, 1.2 fold enrichment (6-mer frequency, TF over GST control); with ETV1, 1.64 fold enrichment (6-mer frequency, TF over GST control).
As to TACCCT, the binding signal is 1.29 fold enrichment (6-mer frequency, TF over GST control) with FEV; 1.28 fold enrichment (6-mer frequency, TF over GST control) with ETV5; 1.28 fold enrichment (6-mer frequency, TF over GST control) with HSF1; 1.38 fold enrichment (6-mer frequency, TF over GST control) with SPIC; 1.44 fold enrichment (6-mer frequency, TF over GST control) in the experiment with ELF4; 1.47 fold enrichment (6-mer frequency, TF over GST control) with ELK4. Further, the binding signal was 1.35 fold enrichment (6-mer frequency, TF over GST control) with ETV2; 1.2 fold enrichment (6-mer frequency, TF over GST control) in the experiment with ELF3; 1.45 fold enrichment (6-mer frequency, TF over GST control) with CRX; 1.35 fold enrichment (6-mer frequency, TF over GST control) in the experiment with ETV1.
